The sample as a whole holds a higher share of hits than the screen did.
NOMO-1 viab – STK33 inhibitor candidate reducing NOMO-1 cell viability. AID 2330. inhibition, % (concentration not given with the values). NOMO-1 AML viability, CellTiter-Glo luminescence, 72 h. hit rate 7.5% among 37,000; in the data active means inhibition above about 80%; inconclusive means no clear call, values can overlap the other calls
STK33 kin inh – blocks human STK33 kinase activity; inhibition, % at 12.5 µM; ADP-Glo luminescence, MBP substrate; AID 2322; hit rate 0.44% among 27,000; in the data active means inhibition above about 20%; inconclusive means no clear call, values can overlap the other calls
Target sequence (Q9BYT3 whole entry, looked up): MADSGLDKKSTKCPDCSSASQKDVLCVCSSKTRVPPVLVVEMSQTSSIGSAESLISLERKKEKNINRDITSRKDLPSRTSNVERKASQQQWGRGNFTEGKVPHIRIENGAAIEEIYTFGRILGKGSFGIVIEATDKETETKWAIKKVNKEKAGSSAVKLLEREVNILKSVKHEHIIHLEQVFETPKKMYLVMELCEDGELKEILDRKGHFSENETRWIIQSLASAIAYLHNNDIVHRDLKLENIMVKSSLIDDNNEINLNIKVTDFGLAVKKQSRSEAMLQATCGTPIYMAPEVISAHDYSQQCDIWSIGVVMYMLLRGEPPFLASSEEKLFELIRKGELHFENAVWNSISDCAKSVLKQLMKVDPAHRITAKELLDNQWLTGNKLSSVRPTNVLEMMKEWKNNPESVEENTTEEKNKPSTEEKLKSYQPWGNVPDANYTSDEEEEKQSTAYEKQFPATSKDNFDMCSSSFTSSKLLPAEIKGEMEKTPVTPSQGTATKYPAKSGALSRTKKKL
PD-1 reversal – reversal of PD-1 mediated T-cell inhibition | primary human CD4 T cells, PD-L1 beads, CellTiter-Glo 96 h | activation, % (concentration not given with the values) | 29,000 tested, under 10 active | AID 2316; call rule not given here
Numbers stand for hits.

What do the screens show for `O=C(O)CSc1nc2ccccc2n1CC(=O)O`?
NOMO-1 viab: inactive; STK33 kin inh: inactive; PD-1 reversal: inactive

Results for COC(=O)c1ccc(NC(=O)CSc2nnnn2-c2ccccc2OC)cc1 ?
NOMO-1 viab: inactive; STK33 kin inh: inactive; PD-1 reversal: inactive

Results for C[C@H]1CN([C@@H](C)CO)C(=O)c2cccc(NC(=O)C3CC3)c2O[C@@H]1CN(C)Cc1ccc2c(c1)OCO2 ?
NOMO-1 viab: inactive

What do the screens show for `Cc1cc2nc(-c3cccc(NC(=O)COc4ccc(Br)cc4)c3C)oc2cc1C`?
STK33 kin inh: inactive

Results for C[C@H]1CN([C@@H](C)CO)C(=O)c2cc(NS(=O)(=O)c3ccccc3)ccc2O[C@@H]1CN(C)Cc1ccc(Oc2ccccc2)cc1 ?
NOMO-1 viab: inactive; STK33 kin inh: inactive; PD-1 reversal: inactive

What do the screens show for `COc1cccc(-c2nnc(SCC(=O)Nc3cccc(Cl)c3)n2C)c1`?
NOMO-1 viab: inactive; STK33 kin inh: inactive; PD-1 reversal: inactive

Results for COc1ccc(S(=O)(=O)Nc2ccc3c(c2)C(=O)N([C@@H](C)CO)C[C@H](C)[C@@H](CN(C)Cc2ccc(Oc4ccccc4)cc2)O3)cc1 ?
NOMO-1 viab: inactive; STK33 kin inh: inactive; PD-1 reversal: inactive

What do the screens show for `COc1ccc(OC(C)C(=O)Nc2ccccc2C#N)cc1` (stereo not given)?
NOMO-1 viab: inactive; STK33 kin inh: inactive

How did O=C(c1ccccc1Cl)n1nc(-c2ccccc2)nc1NCc1ccco1 do in these assays?
NOMO-1 viab: inactive; STK33 kin inh: inactive; PD-1 reversal: inactive

Results for C[C@@H]1CN([C@H](C)CO)C(=O)c2cc(NC(=O)Cn3cnnn3)ccc2O[C@H]1CN(C)Cc1ccc(C(=O)Nc2ccccc2N)cc1 ?
NOMO-1 viab: inactive; PD-1 reversal: inactive

How did Cc1ccc(S(=O)(=O)Nc2ccccc2/C(O)=C(/C#N)c2nc3ccccc3n2C)cc1 do in these assays?
NOMO-1 viab: inactive; PD-1 reversal: inactive

What do the screens show for `COc1c(O[C@@H]2O[C@H](CO[C@H]3OC[C@](O)(CO)[C@H]3O)[C@@H](O)[C@H](O)[C@H]2O)cc2occ(-c3ccc(O)cc3)c(=O)c2c1O`?
NOMO-1 viab: inactive; STK33 kin inh: inactive; PD-1 reversal: inactive

How did C[C@@H]1CN([C@@H](C)CO)C(=O)Cc2cc(NC(=O)Nc3ccc(C(F)(F)F)cc3)ccc2O[C@@H]1CN(C)Cc1ccc(-c2ccccc2)cc1 do in these assays?
NOMO-1 viab: inactive; PD-1 reversal: inactive

What do the screens show for `C=C1C(=O)O[C@@H]2C3O[C@]3(C)CC/C=C(/C)CC[C@@H]12` (stereo not given in full)?
NOMO-1 viab: 107; STK33 kin inh: inactive

Results for C[C@H]1CN([C@@H](C)CO)C(=O)Cc2cc(NC(=O)Nc3ccc(F)cc3)ccc2O[C@@H]1CN(C)Cc1ccc(C(=O)Nc2ccccc2N)cc1 ?
NOMO-1 viab: inactive; PD-1 reversal: inactive

What do the screens show for `Cc1cc(OCC(=O)NCc2ccco2)ccc1Cl`?
STK33 kin inh: inactive

How did COc1ccc(NC(=O)c2ccc(OCC(=O)Nc3cccc(C)c3C)cc2)cc1Cl do in these assays?
NOMO-1 viab: inactive; STK33 kin inh: inactive

How did COc1cc(Cl)c(C(Nc2ccccn2)c2cc(Cl)c3cccnc3c2O)cc1OC (stereo not given) do in these assays?
NOMO-1 viab: 110; STK33 kin inh: inactive

How did C[C@H]1CN([C@@H](C)CO)C(=O)c2cccc(NC(=O)c3nc4ccccc4s3)c2O[C@@H]1CN(C)Cc1ccc(Cl)c(Cl)c1 do in these assays?
NOMO-1 viab: 86; PD-1 reversal: inactive

Results for CC(=O)c1cccc(NC(=O)C2CCCN(S(=O)(=O)c3ccc(Cl)cc3)C2)c1 (stereo not given) ?
NOMO-1 viab: inactive; STK33 kin inh: inactive; PD-1 reversal: inactive

How did C[C@H](CO)N1C[C@H](C)[C@H](CN(C)Cc2ccc(C(F)(F)F)cc2)Oc2c(NC(=O)Nc3ccc4c(c3)OCO4)cccc2C1=O do in these assays?
NOMO-1 viab: inconclusive; PD-1 reversal: inactive

What do the screens show for `COc1ccc(S(=O)(=O)Nc2cccc3c2O[C@H](CN(C)Cc2ccc(C(=O)Nc4ccccc4N)cc2)[C@H](C)CN([C@H](C)CO)C3=O)cc1`?
NOMO-1 viab: 128.1; PD-1 reversal: inactive

How did COc1ccc(CN(C)C[C@@H]2Oc3c(NC(=O)Nc4ccc(C(F)(F)F)cc4)cccc3C(=O)N([C@H](C)CO)C[C@H]2C)cc1 do in these assays?
NOMO-1 viab: 104.5; PD-1 reversal: inactive

Results for C[C@H]1CN([C@@H](C)CO)C(=O)Cc2cc(NS(=O)(=O)c3cccs3)ccc2O[C@@H]1CN(C)Cc1ccc(-c2ccccc2)cc1 ?
NOMO-1 viab: 89

Results for COc1cc(=O)oc([C@@]2(C)O[C@H]2/C(C)=C\C(C)=C\[C@@]2(C)O[C@@H](C)[C@]3(C)OC23)c1C (stereo not given in full) ?
NOMO-1 viab: inactive; STK33 kin inh: inactive; PD-1 reversal: inactive

What do the screens show for `CCCCC/C=C\C/C=C\C(O)CCCCCCC(=O)O` (stereo not given)?
NOMO-1 viab: inactive; STK33 kin inh: inactive; PD-1 reversal: inactive

Results for C[C@H]1CN([C@@H](C)CO)C(=O)c2cccc(NC(=O)c3ccc(-c4nccs4)cc3)c2O[C@H]1CN(C)Cc1ccc(Cl)c(Cl)c1 ?
NOMO-1 viab: 102

How did C[C@@H]1CN([C@H](C)CO)C(=O)c2cc(NS(=O)(=O)c3ccc(F)cc3)ccc2O[C@@H]1CN(C)Cc1ccc(-c2ccccc2)cc1 do in these assays?
NOMO-1 viab: 118; PD-1 reversal: inactive

How did COc1ccc(C)cc1NC(=O)CSc1nc(C)cc(-c2ccccc2)n1 do in these assays?
NOMO-1 viab: inactive; STK33 kin inh: inactive

How did C[C@H](CO)N1C[C@H](C)[C@H](CN(C)S(=O)(=O)c2ccc(F)cc2)Oc2c(NC(=O)CCCCCC(=O)Nc3ccccc3N)cccc2C1=O do in these assays?
NOMO-1 viab: 95; PD-1 reversal: inactive

Results for COc1ccc(NC(=O)Nc2cccc3c2O[C@H](CN(C)Cc2ccc(C(F)(F)F)cc2)[C@@H](C)CN([C@H](C)CO)C3=O)cc1 ?
NOMO-1 viab: 106.2; PD-1 reversal: inactive

How did C[C@@H]1CN([C@@H](C)CO)C(=O)c2cc(NC(=O)Cc3cn(C)c4ccccc34)ccc2O[C@H]1CN(C)Cc1ccc(C(=O)Nc2ccccc2N)cc1 do in these assays?
NOMO-1 viab: inactive; PD-1 reversal: inactive

What do the screens show for `O=c1cc(-c2ccccc2)nc2scc(-c3ccc(Cl)cc3)n12`?
NOMO-1 viab: inactive; PD-1 reversal: inactive

Results for C[C@@H]1CN([C@H](C)CO)C(=O)c2cccc(NC(=O)C3CCCCC3)c2O[C@H]1CN(C)Cc1ccc(Cl)c(Cl)c1 ?
NOMO-1 viab: inconclusive; PD-1 reversal: inactive

How did COc1ccccc1CCNC(=O)c1cc(-c2ccncc2)nc2ccc(Br)cc12 do in these assays?
NOMO-1 viab: 93.5; STK33 kin inh: inactive; PD-1 reversal: inactive

What do the screens show for `Cc1ccc(S(=O)(=O)N(C)C[C@@H]2Oc3ccc(NC(=O)Nc4ccc5c(c4)OCO5)cc3CC(=O)N([C@@H](C)CO)C[C@@H]2C)cc1`?
NOMO-1 viab: 108; STK33 kin inh: inactive

How did Cc1nn(-c2cc(Cl)ccc2Cl)c(N)c1-c1nc(-c2ccccc2)cs1 do in these assays?
NOMO-1 viab: inactive; PD-1 reversal: inactive

What do the screens show for `COC(=O)Nc1nc2ccc(C(=O)c3cccs3)cc2[nH]1`?
NOMO-1 viab: 94; STK33 kin inh: 22; PD-1 reversal: inactive

High-throughput results (PubChem BioAssay)
